# Pol beta inh: blocks human DNA polymerase beta activity | Potency, µM (highest dose often 114 µM), for the others: at the top dose activity change, negative = inhibition, most hits filed as inhibitors | AID 485314 | Pol beta primer extension/strand displacement, fluorescence kinetic | P06746 | hit rate 1.3% among 340,000; further: potency means the concentration at half of the fitted maximal effect; on the % scale 0 is the no-effect control and ±100 the full control effect
#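 Preincubation: enzyme (10 nM) with compound, 15 min, RT. Reaction: substrate added to 50 nM final. Reads: 0 and 10 min. Analysis: normalized, Hill fit.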
# POLK inh: DNA polymerase kappa (human) inhibition. Q9UBT6. purified Pol kappa, fluorescent DNA synthesis assay, 10 min. Potency, µM (doses to about 107 µM), without a hit: at the highest dose activity, negative = inhibition, usual class: inhibitors. hit rate 0.53% among 400,000; further: potency means the concentration at half of the fitted maximal effect; on the % scale 0 is the no-effect control and ±100 the full control effect
#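 Activity was followed as the change in fluorescence between reads at 0 and 10 min after starting the reaction with 50 nM substrate. Beforehand, 10 nM polymerase had been preincubated with compound for 15 min at room temperature.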
# Pol eta inh: DNA polymerase eta (human) inhibition. Q9Y253. hit rate 1.2% among 390,000. Potency, µM (series often up to 114 µM), for inactives: at the highest dose activity change, negative = inhibition, actives largely listed as inhibitors. recombinant Pol eta, fluorescent DNA replication assay; further: potency means the concentration at half of the fitted maximal effect; on the % scale 0 is the no-effect control and ±100 the full control effect
#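 Pol eta at 10 nM preincubated with compounds 15 min at room temperature; reaction started with fluorescent substrate (50 nM final) and read kinetically at 0 and 10 min.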
# PI4K2A inh: inhibitors of human PI4K2A | activity change, negative = inhibition, % at 76.9 µM | hit rate 0.13% among 420,000 | purified PI4K2A, ADP-Glo luminescence, 1 h; stronger effect = lower value; in the data active means activity change below about -50%; inconclusive means mostly about -30% to -49%;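 further: -100% = wells without enzyme as full effect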
#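 In this quantitative HTS, ADP production by PI4K2A was quantified luminescently after 1 h at ambient temperature; 100 microM adenosine served as plate-quality control.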
# PI5P4K alpha inh: blocks human PI5P4K alpha kinase activity; max response, %; hit rate 1.2% among 330,000; PI5P4Kalpha enzyme, ADP-Glo luminescence, 60 min; stronger effect = lower value; active means max response of -50% or lower; inconclusive means between -30% and -50%; inactive means -30% or higher; further: value at the top dose of about 77 µM; on the % scale 0 is the no-effect control and ±100 the full control effect
# Target sequence (P48426 whole entry, looked up): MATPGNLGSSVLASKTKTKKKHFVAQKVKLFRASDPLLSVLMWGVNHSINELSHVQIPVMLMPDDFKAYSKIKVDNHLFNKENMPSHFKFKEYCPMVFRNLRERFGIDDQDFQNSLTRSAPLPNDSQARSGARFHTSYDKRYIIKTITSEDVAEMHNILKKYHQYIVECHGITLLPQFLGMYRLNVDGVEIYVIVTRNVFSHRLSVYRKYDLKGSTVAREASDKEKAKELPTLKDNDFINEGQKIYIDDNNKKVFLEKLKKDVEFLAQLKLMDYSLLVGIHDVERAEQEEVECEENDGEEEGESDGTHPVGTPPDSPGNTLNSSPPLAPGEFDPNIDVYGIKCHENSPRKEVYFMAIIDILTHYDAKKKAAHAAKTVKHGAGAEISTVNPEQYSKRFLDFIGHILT
#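 Single end-point luminescence (ADP-Glo) quantified ADP from PI5P4Kalpha turnover; ATP 5 microM final, 1 h at RT, 0.1% CHAPS and 0.28 mM EGTA in HEPES pH 7.4.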
# POLI inh: blocks human DNA polymerase iota activity. Pol iota fluorescent replication assay, 10 min. Potency, µM (titrated, usually from 115 µM), for the others: at the highest dose activity, negative = inhibition, usual class: inhibitors. hit rate 1% among 390,000. AID 588590; further: potency means the concentration at half of the fitted maximal effect
#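 Fluorescent replication assay read twice, at 0 min and 10 min after adding 50 nM (final) substrate. Enzyme (10 nM) and compounds were first incubated 15 min at room temperature; enzyme-free buffer wells were negative controls.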
# Active calls of the source: *; u = inconclusive; x = no result given; [ ] = remark or other dose. This is a sample that favours compounds with a hit; in the whole collection about 2.8% have one here. Unless noted, the call rests on the fitted dose curve; in most records, active means well fitted inhibition curve with a large enough effect; inconclusive means small, poorly fitted or top-dose-only effect, or another doubt; inactive means no such curve, though single readings can be large or run the other way.
SMILES,Pol beta inh,POLK inh,Pol eta inh,PI4K2A inh,PI5P4K alpha inh,POLI inh
O=C(O)c1cc(Cl)c2c(c1)OCO2,u,-39%,22µM*,0,-13,u
N#Cc1c(-c2ccccc2)nc(SCC(=O)NC2CCCCC2)[nH]c1=O,38%,1%,9%,-3,u,-15%
CN(C)c1ccc(/C=[N+]2\C(=O)CC(=O)NC2=O)cc1,x,-3%,x,x,x,18%
COc1ccc(/C=C2\SC(N)=NC2=O)cc1,0%,-14%,-14%,3,6,99%
CN1CCN(C(=S)NC(=O)c2ccc(Cl)cc2)CC1,u,-12%,u,5,-91*,u
O=C(c1ccc(COc2ccccc2Cl)o1)N1CCCC1,16%,-10%,-11%,-17,-4,-10%
O=C(O)COc1ccc2ccccc2c1,x,9%[60.1 µM],x,x,x,x
Cc1ccc(-c2[nH]ncc2CNC(C)c2ccccc2)cc1 (stereo not drawn),x,14%,x,x,x,15%
Nc1cccc2c1C(=O)N(C(=O)/C=C/c1cccc(Br)c1)C2=O,9%,-8%,u,34,u,11µM*
Cc1ccc(CNC(=O)c2c[nH]c3ccc(S(=O)(=O)Nc4ccc(C(C)C)cc4)cc3c2=O)cc1,-30%,2%[60.1 µM],79µM*,-3,x,u
COc1ccc(/C=C(\C)C(=O)NO)cc1,x,6%,x,x,x,19%
OC(Cc1ccc2ccccc2n1)c1ccccc1 (stereo not drawn),x,-8%,x,x,x,1%
O=C1/C(=C\c2ccc(-c3ccccc3[N+](=O)[O-])o2)C(c2ccccc2)=NN1c1ccccc1,-9%,-11%,50µM*,-5,-8,10µM*
COc1cccc(OCC(=O)NNC(=O)c2ccc(-c3ccccc3)cc2)c1,79µM*,-14%,-16%,-14,-5,u
O=C(Cn1c(=O)oc2cc(S(=O)(=O)NCc3ccccc3)ccc21)NCc1ccc(F)cc1,56µM*,1%,-17%,-8,x,22%
COc1ccc(OC)c(-c2nnc3n2N=C(c2ccc(OC)c(OC4CCOC4)c2)CS3)c1 (stereo not drawn),x,-1%,-14%,-1,x,-21%
CCOC(=O)C(CS)NCCN[C@@H](CS)C(=O)OCC (stereo partly drawn),x,0%[19.4 µM],x,x,x,x
Cc1cc(C)cc(NC(=O)CSCc2nc3c(nnn3Cc3ccc(F)cc3)c(=O)[nH]2)c1,x,-39%,u,2,x,45µM*
COc1cc(/C=C/C(=O)OCC(=O)Nc2ccc(Cl)cn2)ccc1O,x,u,56µM*,-1,-22,35µM*
CCOc1ccc(C2C(C#N)=C(N)SC(N)=C2C#N)c(OCC)c1,3%,0%,-10%,1,-63*,-2%
NC(=O)c1ccc(N2CCN(c3ccc(O)cc3)CC2)c([N+](=O)[O-])c1,-24%,-16%,0%,-7,-55*,u
COc1cc2ccc(=O)oc2c(O)c1O,x,50µM*,-4%,6,-14,u
CCOCc1nnc(NC(=O)c2ccco2)s1,4%,-7%,-18%,2,-4,11%
COc1ccc(/C=N\NC(=O)C2C(=O)NCC2c2ccccc2)cc1O (stereo not drawn),-2%,-7%,-14%,-5,-57*,-8%
Cc1ccccc1CN1Cc2cccc3c2[C@H](C=CC3)CC1=O,x,-7%,x,x,x,22%
SMILES,Pol beta inh,POLK inh,Pol eta inh,PI4K2A inh,PI5P4K alpha inh,POLI inh
O=C(NCC(c1ccco1)N1CCCC1)c1ccc(S(=O)(=O)Nc2ccccc2Cl)cc1 (stereo not drawn),x,79µM*,u,-16,-1,u
Oc1c(C=NCc2ccccc2)sc2ccccc12,5%,-4%,-8%,-6,11,43%
OC[C@H]1O[C@@H](OCCc2ccc(O)cc2)[C@H](O)[C@@H](O)[C@H]1O,x,x,x,-1,x,x
CCCCn1c(SCC(=O)NC(=O)NCc2ccco2)nc2cc(S(N)(=O)=O)ccc21,28µM*,u,79µM*,-12,x,u
O=C(CSc1ccc(-c2ccco2)nn1)NC1CCCC1,-6%,-21%,-6%,-1,2,17%
CCOc1ccc(NC(=O)NNC(=O)c2ccc(CC)s2)cc1,79µM*,-17%,-8%,-7,5,u
CC1=C(C(=O)OCC(Br)(Br)Br)C(c2ccc(Br)cc2)NC(=O)N1CCCC(=O)O (stereo not drawn),13%,x,x,x,x,x
O=C1c2ccccc2-c2cc([N+](=O)[O-])c([N+](=O)[O-])cc21,x,0%,x,x,x,2.2µM*
COc1ccc(C)cc1NS(=O)(=O)c1ccc2oc(=O)c3ncn(C)c3c2c1,-12%,1%,-9%,-4,x,19%
CC(C)c1ccc(NC(=O)CSc2nc3ccccc3nc2Cc2ccccc2)cc1,-17%,-6%[60.1 µM],-4%,-4,x,15%
O=C(N/N=C/c1ccc2c(c1)OCO2)c1ccc2c(c1)OCCO2,-1%,1%,-25%,-5,0,-7%
O=C(CSc1nc2cc([N+](=O)[O-])ccc2n1-c1ccccc1)NCc1ccc2c(c1)OCO2,10µM*,-18%,-14%,-2,-10,u
CN(C(=O)COc1ccccc1C(=O)Nc1ccccc1)c1ccccc1,x,-17%,x,x,x,19%
COc1cc(/C=C/c2cccc[n+]2C)ccc1OCC(=O)Nc1ccccc1C,-22%,6%,0%,1,1,10%
Cc1cccc(NC(=O)CNCC(=O)Nc2cccc(C)c2C)c1C,41%,18%,-5%,-5,2,53%
O=C(C=Cc1ccc2c(c1)OCO2)c1ccccc1,x,-10%,u,-8,0,u
CCCCN(CC)CCNC(=O)Cn1c(=O)c2cccn2c2cccnc21,45%,-9%,-10%,-4,x,-9%
CN(C(=O)CSc1nc(-c2ccc(C(C)(C)C)cc2)c(C#N)c(=O)[nH]1)C1CCCCC1,u,-19%,35µM*,-18,u,u
CCOC(=O)C1=C(C)Nc2ccccc2N/C1=N\S(=O)(=O)c1ccc(Cl)cc1,x,-4%,-12%,5,-11,9%
CC(C)CCNC(=O)[C@H]1COC(O)([C@H](Cc2ccccc2)NC(=O)[C@@H](NC(=O)OCc2ccccc2)C(C)C)CN1C (stereo partly drawn),x,x,x,2,x,x
Cc1nc2cc(N3CCCCC3)c(NC(=O)c3ccncc3)cc2c(=O)n1Cc1ccccc1,0%,-13%,-8%,4,-4,22%
Cc1cccc(C)c1NC(=O)Cn1cc(C(=O)C2CC2)c2ccccc21,-13%,-10%,6%,-8,x,-24%
Cc1ccc(S(=O)(=O)/N=C2\C=C(Nc3cccc(C(=O)O)c3)C(=O)c3ccccc32)c(C)c1,u,-17%,22µM*,u,-22,5µM*

# Source: PubChem
